Test results as given in PubChem BioAssay (NCI).
The panel holds about 83,000 compounds, 20% with a hit somewhere; the sample as a whole holds those more often.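 Single-dose data. Exposure time 48 hours. Values below 10 considered active.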 Values without a mark were called inactive. The source made the active and inactive calls.

Key:
Experiment in all cases: NCI-60 one-dose screen, 48 h (100 = growth as untreated, 0 = no growth, -100 = all killed)
Details in all cases: 10 µM unless noted
NCI-H23 lung = tested on: NCI-H23 lung
NCI-H226 lung = tested on: NCI-H226 lung
NCI-H322M lung = tested on: NCI-H322M lung
HOP-62 NSCLC = tested on: HOP-62 NSCLC
NCI-H460 lung = tested on: NCI-H460 lung
HOP-92 NSCLC = tested on: HOP-92 NSCLC
NCI-H522 lung = tested on: NCI-H522 lung
A549/ATCC NSCLC = tested on: A549/ATCC NSCLC
786-0 renal = tested on: 786-0 renal
COLO 205 colon = tested on: COLO 205 colon
DU-145 prostate = tested on: DU-145 prostate
K-562 leukemia = tested on: K-562 leukemia
MALME-3M melanoma = tested on: MALME-3M melanoma
MDA-MB-231 breast = tested on: MDA-MB-231 breast
SF-268 CNS = tested on: SF-268 CNS
SF-295 CNS = tested on: SF-295 CNS
SF-539 CNS = tested on: SF-539 CNS
UACC-257 melanoma = tested on: UACC-257 melanoma
M14 melanoma = tested on: M14 melanoma
RXF 393 renal = tested on: RXF 393 renal

SMILES	growth (NCI-H23 lung) [%]	growth (NCI-H226 lung) [%]	growth (NCI-H322M lung) [%]	growth (HOP-62 NSCLC) [%]	growth (NCI-H460 lung)	growth (HOP-92 NSCLC)	growth (NCI-H522 lung)	growth (A549/ATCC NSCLC) [%]	growth (786-0 renal)	growth (COLO 205 colon)	growth (DU-145 prostate)	growth (K-562 leukemia)	growth (MALME-3M melanoma)	growth (MDA-MB-231 breast)	growth (SF-268 CNS) [%]	growth (SF-295 CNS)	growth (SF-539 CNS)	growth (UACC-257 melanoma)	growth (M14 melanoma)	growth (RXF 393 renal) [%]
O=C1Nc2c(ccc(Cl)c2Cl)/C1=C/c1ccc(O)cc1	86.7	90.1	107	86.1	94.1%	65.7%	64.1%	35.7	92.3%	98.6%	119%	91.9%	108%	88.7%	89.1	87.6%	98.3%	102%	100%	–
O=C(Nc1sc2c(c1C(=O)O)CCCC2)c1cccc(C(F)(F)F)c1	90.1	103	95	104	78.5%	79.2%	78.7%	85.3	94%	113%	94.2%	–	99.9%	94%	94.9	85.1%	93.4%	80.7%	–	–
O=C(N/N=C/c1ccncc1)c1ccccc1Nc1cccc(C(F)(F)F)c1	95.5	66.3	88.5	97.6	103%	47.3%	82%	55.6	86.7%	107%	69.2%	77.7%	92.8%	79.8%	69.5	94.5%	112%	62.9%	87.4%	–
CCN(CC)CCCC(C)Nc1cc(-c2cccc(OC(F)(F)F)c2)nc2ccc(N3CCCC3)cc12 (configuration not stated)	57.9	46.7	17.7	23.3	-4.02% (active)	-5.67% (active)	2.05% (active)	10.7	-19.7% (active)	-79% (active)	37%	-46.5% (active)	-93% (active)	-50.3% (active)	26	28.3%	-91.7% (active)	-81.1% (active)	-81.9% (active)	–
O=C1NC(=S)NC(=O)C1=Cc1cccc(C=C2C(=O)NC(=S)NC2=O)c1	102	98.8	110	104	104%	116%	93.1%	108	12.2%	113%	110%	102%	109%	108%	103	108%	99.9%	102%	-58.6% (active)	–
CCn1cc(C2NC(=O)c3ccccc3N2)c2cccc(C)c21 (configuration not stated)	30.1	57.2	36.7	31.6	1.6% (active)	80.5%	-39.8% (active)	18.4	39.4%	-17.3% (active)	12.2%	3.49% (active)	48%	15.3%	43.2	3.52% (active)	-49.7% (active)	66.7%	8.05% (active)	–
COc1cc(NCC(O)CN(CC(C)C)CC(C)C)c2nc(C)ccc2c1 (configuration not stated)	85.6	88.5	107	67.7	96.5%	98.6%	68.2%	67.3	90.7%	66.3%	97.9%	78.4%	119%	55.9%	78.9	100%	108%	54.1%	88.6%	–
CC(C)(C)OC(=O)N1C/C(=C\c2ccoc2)C(=O)/C(=C/c2ccoc2)C1	99.1	98.3	87.7	93.9	107%	100%	78.8%	102	93.8%	109%	109%	29.3%	92.6%	109%	89.5	103%	106%	95.9%	94.2%	–
c1ccc(Cn2nc3c(c2-c2ccccc2)-c2oncc2CC3)cc1	87.5	103	113	105	102%	62.3%	76%	90.5	105%	113%	112%	73.2%	89%	96.8%	107	76.7%	110%	92.1%	98.2%	–
Cc1[nH]n(C(=O)c2ccncc2)c(=O)c1N=Nc1ccc(F)c(Cl)c1	92.1	91.9	110	95.8	109%	89.7%	103%	107	92.9%	126%	139%	21.4%	104%	100%	94.2	91.1%	97%	11.7%	99.8%	–
CCCCCCCCCCCCCCCC(=O)OC[C@@]1(O)C[C@@]23CC[C@@H]4C(C)(C)[C@H](O)CC[C@@]4(C)[C@@H]2CC[C@H]1C3	98	99.2	114	101	107%	113%	91.2%	104	0.227% (active)	115%	108%	98%	114%	110%	101	112%	97.8%	110%	-30.4% (active)	–
CC(=O)OCCCCCNc1ccccc1	101	104	106	102	118%	109%	95.1%	101	101%	107%	106%	–	103%	98%	99.4	110%	94.2%	110%	113%	123
COc1ccc(Nn2c(SCC(=O)Nc3nc(-c4ccc(Cl)cc4)cs3)nc(C)c2C)cc1	31.9	60.5	112	100	39.3%	38.6%	66.2%	44	59.5%	77.5%	79.6%	26.9%	99.1%	79.7%	66.1	43.9%	79.1%	48.9%	62.5%	–
COc1ccc(C2=C(c3ccccc3)c3ccc(OC(C)=O)cc3OC2(C)C)cc1	79.8	86.3	102	107	84.8%	81.1%	88.8%	87.7	101%	108%	105%	–	107%	68.2%	102	72.3%	102%	145%	110%	95.8
COc1ccc(NC(=O)c2sc3nc(C)c(C(=O)CCc4cccc(OC)c4)cc3c2N)cc1	81.1	89.7	40.1	70.8	1.32% (active)	88.4%	78.7%	30.2	78.5%	44.1%	71.7%	20%	62.5%	85.8%	80.2	15.7%	72%	89%	70.1%	–
COc1ccc(C(O)c2cc3c(N)c(C(=O)Nc4ccc(Br)cc4)sc3nc2C)cc1 (configuration not stated)	38.1	42.4	39.4	23	6.2% (active)	44.1%	6.85% (active)	24.3	50.3%	11.3%	-4.27% (active)	3.49% (active)	24.8%	54.1%	45.4	21.6%	27.2%	32.3%	3.91% (active)	–
